Assay results reported in PubChem BioAssay AID1159580 (chemical genetic matrix, 2015).
“And” between values parts separate entries of the source, which are not always exact repeats. Identical values can stand only once. Among all 5,500 compounds or so, about 2,000 (36%) were called active. Another 18% or so got no clear call; they are omitted. Rule as the data show it: active = normalized growth mostly below about 0.91 (no sharp cut-off); inconclusive = no clear call, values can overlap the other calls; inactive = mostly above about 0.92. The list shows a part of the results.

Experiment: chemical genetic growth profiling, strain panel (AID 1159580);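 also: tested at 20 µM; growth read once vehicle control cultures reached saturation at 30 °C; 1 = growth at the plate median or of vehicle wells; lower values mean less growth of the strain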
Conditions: S. cerevisiae deletion strains, growth OD

Measured: normalized growth

O=C(O)c1cc2ccccc2[nH]1
inactive: locus YAL013W, strain DEP1, stronger effect = lower value 1.01 | locus YAL021C, strain ccr4, stronger effect = lower value 0.969 | locus YAL026C, strain drs2, stronger effect = lower value 0.99 | locus YAL030W, strain snc1, stronger effect = lower value 1 | locus YBL061C, strain skt5, stronger effect = lower value 0.996 | locus YBR009C, strain hhf1, stronger effect = lower value 0.996 | locus YBR021W, strain FUR4, stronger effect = lower value 0.98 | locus YBR023C, strain chs3, stronger effect = lower value 0.994 | locus YBR171W, strain sec66, stronger effect = lower value 0.982 | locus YBR229C, strain ROT2, stronger effect = lower value 1 | locus YBR231C, strain swc5, stronger effect = lower value 0.994 | locus YBR279W, strain paf1, stronger effect = lower value 0.991 | locus YCL011C, strain gbp2, stronger effect = lower value 0.98 | locus YCL016C, strain dcc1, stronger effect = lower value 0.998 | locus YCL029C, strain bik1, stronger effect = lower value 1.01 | locus YCL061C, strain MRC1, stronger effect = lower value 0.973 | locus YCL069W, strain vba3, stronger effect = lower value 0.984 | locus YCR088W, strain abp1, stronger effect = lower value 0.98 | locus YDL005C, strain med2, stronger effect = lower value 0.982 | locus YDL035C, strain GPR1, stronger effect = lower value 1.01 | locus YDL040C, strain nat1, stronger effect = lower value 0.995 | locus YDL074C, strain BRE1, stronger effect = lower value 1.01 | locus YDL101C, strain DUN1, stronger effect = lower value 1.02 | locus YDL134C, strain PPH21, stronger effect = lower value 1.01 | locus YDL185W, strain tfp1, stronger effect = lower value 1.01 | locus YDL192W, strain arf1, stronger effect = lower value 1.02 | locus YDR001C, strain nth1, stronger effect = lower value 0.977 | locus YDR069C, strain doa4, stronger effect = lower value 1 | locus YDR101C, strain arx1, stronger effect = lower value 1.02 | locus YDR137W, strain rgp1, stronger effect = lower value 0.938 | locus YDR150W, strain NUM1, stronger effect = lower value 1.01 | locus YDR159W, strain sac3, stronger effect = lower value 0.982 | locus YDR162C, strain NBP2, stronger effect = lower value 1.04 | locus YDR195W, strain ref2 0.978 | locus YDR297W, strain sur2, stronger effect = lower value 0.981 | locus YDR318W, strain mcm21, stronger effect = lower value 1.01 | locus YDR334W, strain swr1, stronger effect = lower value 0.958 | locus YDR335W, strain msn5, stronger effect = lower value 0.987 | locus YDR388W, stronger effect = lower value 1.01 | locus YDR392W, strain spt3, stronger effect = lower value 0.947 | locus YDR502C, strain sam2, stronger effect = lower value 1.01 | locus YEL003W, strain gim4, stronger effect = lower value 0.978 | locus YEL037C, strain rad23, stronger effect = lower value 0.982 | locus YEL061C, strain CIN8 (second series), stronger effect = lower value 0.981 | locus YEL061C, strain CIN8, stronger effect = lower value 1 | locus YER015W, strain faa2, stronger effect = lower value 0.989 | locus YER016W, strain bim1, stronger effect = lower value 1 | locus YER110C, stronger effect = lower value 1.02 | locus YER111C, strain swi4, stronger effect = lower value 0.997 | locus YER155C, strain BEM2 (second series), stronger effect = lower value 1.01 | locus YER155C, strain BEM2, stronger effect = lower value 0.992 | locus YER167W, strain BCK2, stronger effect = lower value 1.01 | locus YFR010W, strain ubp6, stronger effect = lower value 0.968 | locus YGL078C, strain dbp3, stronger effect = lower value 0.995 | locus YGL086W, strain mad1, stronger effect = lower value 1.02 | locus YGL167C, strain pmr1, stronger effect = lower value 0.993 | locus YGL173C, strain kem1, stronger effect = lower value 0.975 | locus YGL227W, strain vid30, stronger effect = lower value 0.982 | locus YGL240W, strain doc1, stronger effect = lower value 1 | locus YGL248W, strain PDE1, stronger effect = lower value 1 | locus YGL253W, strain hxk2, stronger effect = lower value 0.987 | locus YGR078C, strain PAC10, stronger effect = lower value 0.99 | locus YGR135W, strain pre9, stronger effect = lower value 1.01 | locus YGR229C, strain SMI1, stronger effect = lower value 0.999 | locus YGR252W, strain gcn5, stronger effect = lower value 0.984 | locus YHR013C, strain ard1, stronger effect = lower value 1 | locus YHR027C, strain rpn1, stronger effect = lower value 1.02 | locus YHR030C, strain SLT2, stronger effect = lower value 1.01 and 1.03 | locus YHR079C, strain IRE1 (second series), stronger effect = lower value 1.01 | locus YHR079C, strain IRE1, stronger effect = lower value 1 | locus YHR094C, strain hxt1, stronger effect = lower value 1.02 | locus YHR129C, strain ARP1, stronger effect = lower value 1.01 | locus YHR142W, strain chs7, stronger effect = lower value 0.928 | locus YHR200W, strain rpn10, stronger effect = lower value 1.02 | locus YIL066C, strain RNR3, stronger effect = lower value 1.02 | locus YIL073C, strain SPO22, stronger effect = lower value 1.07 | locus YIL125W, strain kgd1, stronger effect = lower value 0.995 | locus YIR030C, strain dcg1, stronger effect = lower value 1.01 | locus YJL092W, strain hpr5, stronger effect = lower value 0.97 | locus YJL095W, strain BCK1 (second series), stronger effect = lower value 1 | locus YJL095W, strain BCK1, stronger effect = lower value 1.01 | locus YJL115W, strain asf1, stronger effect = lower value 0.975 | locus YJL129C, strain trk1, stronger effect = lower value 0.971 | locus YJL134W, strain LCB3, stronger effect = lower value 1.01 | locus YJL154C, strain vps35, stronger effect = lower value 0.966 | locus YJL164C, strain tpk1, stronger effect = lower value 1 | locus YJL166W, strain qcr8, stronger effect = lower value 1 | locus YJL168C, strain set2, stronger effect = lower value 1.02 | locus YJL187C, strain SWE1 (second series), stronger effect = lower value 1.01 | locus YJL187C, strain SWE1, stronger effect = lower value 0.988 | locus YJR043C, strain POL32, stronger effect = lower value 0.99 | locus YJR066W, strain TOR1, stronger effect = lower value 0.935
